High-throughput results deposited in PubChem by National Center for Advancing Translational Sciences (NCATS).
Most compounds without a hit are left out; they make up all but 11% or so of the library.
PNC inhibitor: High Content Assay for Compounds that inhibit the Assembly of the Perinucleolar Compartment; PC3M PTB-GFP, PNC prevalence imaging, 16 h; active compounds read low; activity change (PNC), negative = inhibition, % at 10 µM; actives 3.1% (n = 140,000); AID 2417, 2010;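 active = readout at or below -70, meaning at least 70% loss of cells showing the perinucleolar compartment, a nuclear body marking cancer cells; inconclusive = readout between -30 and a set limit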
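Read-out is percentage of cells bearing a perinucleolar compartment, from automated 20x imaging of fixed, Hoechst-stained PC3M PTB-GFP cells. Cells were seeded 4 h, then exposed 16 h to compound (23 nl of library stock) in duplicate plates.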
ALOX12 inhib: qHTS Assay for Inhibitors of 12-hLO (12-human lipoxygenase) | purified 12-hLO, xylenol orange hydroperoxide absorbance | Potency, µM (series often up to 57.1 µM), most hits filed as inhibitors | actives 0.12% (n = 150,000); active = well fitted curve in the direction sought with a large enough effect; inconclusive = small, poorly fitted or top-dose-only effect, or another doubt; inactive = no such curve, though single readings can be large; an effect the other way counts as inactive or inconclusive; also: nearly all actives have a fitted effect of over 55% in size
Target sequence (P18054 whole entry, looked up): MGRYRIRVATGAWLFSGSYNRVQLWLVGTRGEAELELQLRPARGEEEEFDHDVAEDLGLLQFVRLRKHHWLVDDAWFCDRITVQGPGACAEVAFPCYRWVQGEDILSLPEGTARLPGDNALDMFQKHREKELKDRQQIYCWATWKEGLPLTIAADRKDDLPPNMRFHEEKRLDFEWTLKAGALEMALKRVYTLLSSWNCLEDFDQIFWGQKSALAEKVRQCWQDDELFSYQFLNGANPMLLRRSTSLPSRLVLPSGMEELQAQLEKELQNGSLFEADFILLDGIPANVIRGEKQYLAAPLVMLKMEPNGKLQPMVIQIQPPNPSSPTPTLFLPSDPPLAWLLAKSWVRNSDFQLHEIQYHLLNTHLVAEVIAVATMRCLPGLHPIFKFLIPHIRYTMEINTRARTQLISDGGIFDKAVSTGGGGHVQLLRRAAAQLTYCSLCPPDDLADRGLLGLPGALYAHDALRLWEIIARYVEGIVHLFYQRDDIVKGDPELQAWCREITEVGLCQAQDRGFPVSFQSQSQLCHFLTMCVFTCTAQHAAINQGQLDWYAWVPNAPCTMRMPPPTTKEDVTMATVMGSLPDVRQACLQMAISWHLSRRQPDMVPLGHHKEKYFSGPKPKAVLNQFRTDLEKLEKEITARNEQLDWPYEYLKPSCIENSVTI
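Xylenol orange chromogenic assay: hydroperoxide from 12hLO oxidises Fe(II), giving red-shifted Fe(III)-XO absorbance. Conditions: 150 nM enzyme, 40 uM arachidonic acid, 25 mM Hepes pH 7.0, 0.01% Triton X-100, 30 min, room temperature.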
IMPase inh: qHTS Assay for Identifying the Cell-Membrane Permeable IMPase Inhibitors. inhibition (IP1 accumulation), % at 46.1 µM. Inositol monophosphatase 1 (Rattus norvegicus), P97697. CHO-M1 cells, IP1 accumulation, HTRF TR-FRET ratio. 120,000 tested, under 10 active; active = well fitted curve in the direction sought with a large enough effect in the signal ratio, not every such curve was filed as active; inconclusive = small, poorly fitted or top-dose-only effect, or a change in a side signal; inactive = no such curve, though single readings can be large or run the other way; the % refers to the signal ratio;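 also: cells stimulated with carbachol in lithium chloride buffer; higher means more IMPase inhibition seen as more IP1 and lower FRET ratio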
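Carbachol-driven Gq signalling in CHO-M1 cells (2000/well) generates IP1. Compounds that block IMPase raise IP1 and so reduce the FRET signal from Eu-anti-IP1 and d2-IP1 after a 10 min room-temperature lysis.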
HPGD block: qHTS Assay for Inhibitors of HPGD (15-Hydroxyprostaglandin Dehydrogenase); 15-hydroxyprostaglandin dehydrogenase [NAD(+)] (Homo sapiens), P15428; purified HPGD, NADH fluorescence kinetic, PGE2 substrate; Potency, µM, actives largely listed as inhibitors; actives 4.3% (n = 150,000)
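NADH formation kinetics: reaction with 30 uM PGE2 and 1 mM NAD+ (final), 20 nM enzyme, Tris-HCl pH 8 with Tween 20, after 15 min compound preincubation at room temperature. Fluorescence change, last versus first of five reads.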
IMPase Li inh: qHTS Assay for Identifying the Cell-Membrane Permeable IMPase Inhibitors: Potentiation with Lithium; CHO-M1 cells, IP1 TR-FRET (IP-One), carbachol + lithium; AID 1457, 2008; Potency, µM (series often up to 59.4 µM), most hits filed as inhibitors; actives 0.35% (n = 210,000); active = well fitted curve in the direction sought with a large enough effect; inconclusive = small, poorly fitted or top-dose-only effect, or another doubt; inactive = no such curve, though single readings can be large; an effect the other way counts as inactive or inconclusive;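 also: IP1 builds up when IMPase is blocked and the TR-FRET signal falls; nearly all actives have a fitted effect of over 50% in size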
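IP1 accumulation measured by competitive TR-FRET in lysed CHO-M1 cells after 30 min compound exposure at 37C, with a small lithium addition to potentiate weak responses. Hill-equation AC50 from ratio and donor-channel data.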
ALDH1A1 inh: qHTS Assay for Inhibitors of Aldehyde Dehydrogenase 1 (ALDH1A1). Aldehyde dehydrogenase 1A1 (Homo sapiens), P00352. Purified ALDH1A1, NADH fluorescence, propionaldehyde substrate. Potency, µM (doses to about 75.3 µM), hits mostly inhibitors. actives 7.3% (n = 220,000)
A number is an active result; – = inactive; ? = inconclusive; · = no result shown; [ ] = remark or other dose. Unless noted, calls follow the shape of the dose curve; as a rule, active = well fitted inhibition curve with a large enough effect (not every such curve was filed as active); inconclusive = small, poorly fitted or top-dose-only effect, or another doubt; inactive = no such curve, though single readings can be large or run the other way.

SMILES | PNC inhibitor | ALOX12 inhib | IMPase inh | HPGD block | IMPase Li inh | ALDH1A1 inh
Nc1nc(-c2ccccc2)c(N=Nc2ccc(Cl)cc2)s1 | – | – | · | ? | – | 28.2µM
Cc1ccc(-c2nnn(CC(=O)N(Cc3ccco3)C(C(=O)NC(C)(C)C)c3cccs3)n2)o1 (configuration not stated) | – | – | –[0.369 µM] | – | – | 28µM
COC(=O)c1ccc(C2c3c(oc4ccccc4c3=O)C(=O)N2CCCN2CCOCC2)cc1 (configuration not stated) | – | – | – | – | – | ?
CCOC(=O)C1(Cc2ccc(OC)cc2)CCN(C(=O)CN2CCN(CC)CC2)CC1 | · | · | · | · | – | 25µM
CC(C)C(=O)NC(=S)NCC(=O)c1ccccc1 | – | – | – | – | – | ?
O=C(C[n+]1cc(Br)cc(Br)c1)c1cccc([N+](=O)[O-])c1 | · | · | · | · | – | 3.98µM
CC1CCCC/C1=N\NC(=S)Nc1ccccc1 (configuration not stated) | · | · | · | · | – | ?
OC[C@H]1O[C@@H]2O[C@H]3[C@H](O)[C@@H](O)[C@@H](O[C@H]4[C@H](O)[C@@H](O)[C@@H](O[C@H]5[C@H](O)[C@@H](O)[C@@H](O[C@H]6[C@H](O)[C@@H](O)[C@@H](O[C@H]7[C@H](O)[C@@H](O)[C@@H](O[C@H]8[C@H](O)[C@@H](O)[C@@H](O[C@H]1[C@H](O)[C@H]2O)O[C@@H]8CO)O[C@@H]7CO)O[C@@H]6CO)O[C@@H]5CO)O[C@@H]4CO)O[C@@H]3CO | · | – | · | – | – | ?
Cc1[nH]c(=O)c(C#N)c2c1CSC(C)(C)C2 | -100 | – | – | ? | – | ?
CCCN(c1ccc(C(C)C)cc1)S(=O)(=O)c1ccc2c(c1)CCN2C(=O)CC | · | · | – | · | · | ·
COP(=O)(OC)C(Nc1ccc(C)cc1)c1ccc([N+](=O)[O-])cc1 (configuration not stated) | – | – | · | – | – | ?
NC(=S)NNC(=O)C12CC3CC(CC(C3)C1)C2 | – | – | · | – | – | ?
COc1ccccc1NC(=O)CCN1CCC(C(N)=O)CC1 | · | · | – | · | · | ·
COc1cc(C(=O)NCc2ccccc2)ccc1OC(F)F | – | – | – | · | · | –
CC1=NNC(=S)NCCCN2CCN(CCCNC(=S)NN=C(C)C=NNC(=S)NCCCN3CCN(CCCNC(=S)NN=C1)CC3)CC2 | · | –[11.4 µM] | · | – | – | –[13.5 µM]
CCCCc1nc2c(c3c1C[C@H](C)OC3)CN(S(=O)(=O)c1ccc(NC(C)=O)cc1)CC2 | · | –[11.4 µM] | · | – | – | –[13.5 µM]
COc1ccc(C2CC(c3ccc(Br)cc3)=NN2C(=S)Nc2ccccc2)cc1 (configuration not stated) | · | · | · | · | – | 11µM
CN(Cc1ccccc1)c1nc(-c2ccc([N+](=O)[O-])cc2)nc2ccccc12 | -98.2 | – | – | – | – | –
COc1ccccc1C1CC(=O)Oc2cc(O)ccc21 (configuration not stated) | · | –[0.00818 µM] | · | – | – | ?
CN(C)c1ccc(CN(C(=O)COc2ccc(Br)cc2)C2CCS(=O)(=O)C2)cc1 (configuration not stated) | – | – | – | – | – | 28µM
Cc1cc(NCCc2ccccc2F)n2ncnc2n1 | · | · | · | · | – | ?
CN1CCN(c2ncc3nc(-c4ccc(F)cc4)c(=O)n(C4CC4)c3n2)CC1 | · | · | · | · | – | ?
O=C(c1cnccn1)N1CCC[C@@]2(CCN(Cc3nccs3)C2)C1 | · | – | · | – | – | –
COC(=O)N/N=C/c1cn(Cc2ccccc2Cl)c2ccccc12 | ? | – | – | – | – | –
O=C(CCl)NC1CCCc2ccccc21 (configuration not stated) | · | · | · | · | – | 3.2µM
SMILES | PNC inhibitor | ALOX12 inhib | IMPase inh | HPGD block | IMPase Li inh | ALDH1A1 inh
CCOC(=O)C(C(C)=O)c1c(Br)c(O)c(O)c2c(C(=O)c3ccc(C)cc3)coc12 (configuration not stated) | – | – | – | 7.94µM | – | –
CCCOc1ccc(C(=O)Nc2ccc3oc(-c4ccc5ccccc5c4)nc3c2)cc1 | · | · | – | · | · | ·
CN1CCN(C(=O)/C(=C\c2ccccc2)c2ccccc2)CC1 | – | – | – | 18µM | – | –
O=C(Nc1ccc(-c2noc(CCc3ccccc3)n2)cc1)c1ccco1 | -89.3 | – | – | 25.1µM | – | ?
COc1ccc(CNC(=O)Cn2cc3c(n2)CCCCC3)cc1 | ? | – | – | – | – | 1.12µM
CCCOc1cccc(OCCSc2nc(C)cc(=O)[nH]2)c1 | -86 | – | – | – | – | –
O=[N+]([O-])c1cc(S(=O)(=O)Nc2ccccc2)ccc1N1CCN(c2ccc(O)cc2)CC1 | – | – | · | – | – | 31.6µM
Cn1c(=O)[nH]c(=O)c2c1nc(N1CCCCC1)n2CCCSc1nc2ccccc2s1 | – | – | – | 15.8µM | – | ?
N[C@@H](C(=O)O)c1ccc(O)c(C(=O)O)c1 | · | – | – | ? | – | ?
N#C/C(=C\c1ccc(O)c(O)c1)C(=O)NCCc1ccccc1 | · | ? | – | 25µM | – | ?
Fc1ccccc1C(NCCc1ccc(Cl)cc1)c1nnc(-c2ccccc2)o1 (configuration not stated) | · | · | – | · | · | ·
COc1ccc(/C=N/NC(N)=S)cc1OC(=O)c1ccccc1 | – | – | – | 25µM | – | –
COc1ccc(CCNC(=O)CCNS(=O)(=O)c2cccc3nonc23)cc1OC | – | – | – | – | – | ?
Cc1ccc(S(=O)(=O)N(C)C)cc1NC(=O)c1cc(C(C)(C)C)nn1Cc1ccccc1 | · | · | · | · | · | 4.47µM
Cc1cccc(Cn2cnc3c(nnn3Cc3ccc(Cl)cc3)c2=O)c1 | – | – | – | 13µM | – | –
O=C(NCc1ccco1)c1ccc(COc2cc(Cl)ccc2Cl)cc1 | – | – | – | 17.8µM | – | –
O=C(NCCCN1CCN(c2ccccc2F)CC1)c1nnc(Cc2ccc(Cl)cc2Cl)o1 | · | · | – | · | · | ·
CCOc1ccc(NC(=O)CSc2nnc3scc(-c4ccccc4)n23)cc1 | · | · | – | · | · | ·
CC(C)c1ccccc1-n1cc[nH]c1=S | · | · | · | · | – | 10µM
Cn1c(/C(C#N)=C/c2ccc(C(F)(F)F)cc2)nc2ccccc21 | · | · | – | · | · | ·
CCN(CC)C1=CC2=CC(=C(C#N)C#N)CCC2CC1 (configuration not stated) | -134.0 | – | · | – | – | 2.24µM
COc1ccc2c(=O)c3c(=O)n(Cc4ccco4)c(C(C)C)nc3oc2c1 | – | – | – | – | – | 9.46µM
Cc1ccc(S(=O)(=O)/N=C2\CN(C)C(=O)N2C)cc1 | -113 | – | · | – | – | –
COC(=O)NC(CC(C)=O)c1cccc(F)c1 (configuration not stated) | · | · | · | · | · | –[13.5 µM]
